# Data as given in PubChem BioAssay (NCATS).
# “And” between values parts separate entries of the source, which are not always exact repeats. Equal entries are not always repeated. Values without a mark were called inactive. Inconclusive results are not listed. The source made the active and inactive calls. Unless noted, calls follow the shape of the dose curve; as a rule, active = well fitted curve in either direction with a large enough effect (not every such curve was filed as active); inconclusive = small, poorly fitted or top-dose-only effect, or another doubt; inactive = flat fitted curve, though single readings scatter.
# Assays:
# [1] = target: Lysosomal acid glucosylceramidase (Homo sapiens) (UniProt P04062); test: Glucocerebrosidase-p2 (AID 348; in the data active = potency below about 10 µM; also: potency is read from the fitted curve at half-maximal effect); settings: purified GBA, blue fluorogenic substrate, 40 min
# Method in brief: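 Compounds titrated from 0.6 nM upwards against 0.2 nM enzyme in pH 5.9 citric acid/KH2PO4, taurocholate, tween-20; blue fluorogenic substrate 80 uM, 40 min room temperature, stopped and read Ex 365/Em 440 for AC50.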
# [2] = Stat Signaling Pathway (AID 446); settings: ME-180 SIE beta-lactamase reporter, IL-6 stimulated, 5 h; at 7.69 µM (top of the series) unless noted;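 also: ME-180 cervical cancer cells given 40 pM IL-6 alongside compound; SIE-controlled beta-lactamase reporter measured as 460/530 nm FRET emission ratio; % is scaled to controls: 0 for no effect and ±100 for the full control effect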
# Method in brief: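 IL-6/STAT signaling read in ME-180 cells via an SIE beta-lactamase reporter. Stimulus was 40 pM IL-6 (its AC50) for 5 hrs, so both activation and inhibition register.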
# [3] = target: Glucocorticoid receptor (Homo sapiens) (UniProt P04150); test: GR-GFP Redistribution (AID 450;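 active = compounds whose dose series gives a full or clear partial fitted curve of increased nuclear translocation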; also: potency is read from the fitted curve at half-maximal effect); settings: U2OS GR-GFP nuclear translocation, laser cytometry, 2 h
# [4] = target: Glucocorticoid receptor (Homo sapiens) (UniProt P04150); test: GR-EFC Redistribution (AID 451; calls by dose curve; also: potency is read from the fitted curve at half-maximal effect); settings: CHO-K1 GR-EFC translocation, beta-gal luminescence, 2 h
# Method in brief: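 CHO-K1 cells stably expressing nuclear-localized β-gal enzyme acceptor and GR fused C-terminally to the enzyme donor fragment; ligand-driven nuclear translocation restores β-gal by complementation. Compounds titrated up to 46 uM final, 2 h at 37 °C; luminescence read.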
# [5] = target: Mitogen-activated protein kinase 10 (Mus musculus) (UniProt Q61831); test: JNK3 AlphaScreen Assay (AID 530); settings: JNK3 lysate, c-Jun phosphorylation; series mostly up to 11.4 µM;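 also: kinase came from lysate of stimulated human HepG2 cells; signal reports phosphorylation of biotinylated GST-cJun 1-79 at Ser73 with 10 µM ATP; % is scaled to controls: 0 for no effect and ±100 for the full control effect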
# Method in brief: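 Inhibitors reduce antibody binding to phosphorylated biotin-cJun, lowering AlphaScreen luminescence. Lysates from HepG2 cells pre-activated by IL-1beta plus TNF-alpha supplied JNK3; compounds were titrated.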
# [6] = target: 3',5'-cyclic-AMP phosphodiesterase 4B (Homo sapiens) (UniProt Q07343); test: qHTS Assay for Inhibitors of PDE-IV (AID 607; active = well fitted activation curve with a large enough effect in the main read-out, with a control signal flat, not every such curve was filed as active; also: % of control where 0% means no effect); settings: HEK293 ACTOne CNG channel cells, membrane potential fluorescence; series mostly up to 22.9 µM
# Method in brief: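 Live HEK293 cells with a modified cyclic nucleotide-gated (CNG) channel report intracellular cAMP via membrane-potential dye fluorescence (ex 535/em 590 nm). Endogenous PDE-IV was targeted. Compounds were tested at up to 22.9 uM final; RO 20-1724 100 uM served as control.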
# [7] = AP1 Signaling Pathway (AID 357); settings: ME-180 (cervical carcinoma) AP-1-bla reporter, EGF-induced, beta-lactamase ratio, 5 h;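 also: ME-180 reporter cells stimulated with EGF at its EC50 level; % is scaled to controls: 0 for no effect and ±100 for the full control effect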
# Method in brief: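 Beta-lactamase reporter under AP-1 response element, ME-180 background. Stimulus: EC50 EGF. Compound exposure 5 h, 37 °C. Detection: CCF4, 2.5 h RT, 460/530 nm. Values: AC50 from titration.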
# [8] = target: Cytochrome P450 1A2 (Homo sapiens) (UniProt P05177); test: p450-cyp1a2 (AID 410; calls by dose curve; also: potency is read from the fitted curve at half-maximal effect;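 as to activity change, negative = inhibition: -100% = full effect of reference inhibitor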); settings: recombinant CYP1A2, luciferin-ME demethylation, luminescence; series mostly up to 11.4 µM
# Method in brief: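 20nM CYP1A2 with 100uM Luciferin-ME (at Km) in 100mM KPO4; compound preincubated 10 min, NADPH regeneration added, 60 min at room temperature. Luciferin quantified by luminescence after detection reagent; normalized to 57 uM furafylline.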
# [9] = NFAT Signaling Pathway (AID 444); settings: Jurkat NFAT-bla M1, carbachol, beta-lactamase ratio, 5 h;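 also: carbachol stimulus at about its EC50 of 1 µM final; % is scaled to controls: 0 for no effect and ±100 for the full control effect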
# Method in brief: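 Jurkat cells carrying an NFAT-driven β-lactamase reporter and co-transfected muscarinic M1 receptor were treated with compound plus carbachol (1 uM final, an EC50 level) for 5 h at 37 °C. CCF4 loading followed for 1 h at RT; 460/530 nm ratio gave %activity.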
# [10] = at 7.69 µM (top of the series) unless noted
# Sequence of Glucocorticoid receptor (Homo sapiens) (P04150 whole entry, looked up, the tested form may be a part): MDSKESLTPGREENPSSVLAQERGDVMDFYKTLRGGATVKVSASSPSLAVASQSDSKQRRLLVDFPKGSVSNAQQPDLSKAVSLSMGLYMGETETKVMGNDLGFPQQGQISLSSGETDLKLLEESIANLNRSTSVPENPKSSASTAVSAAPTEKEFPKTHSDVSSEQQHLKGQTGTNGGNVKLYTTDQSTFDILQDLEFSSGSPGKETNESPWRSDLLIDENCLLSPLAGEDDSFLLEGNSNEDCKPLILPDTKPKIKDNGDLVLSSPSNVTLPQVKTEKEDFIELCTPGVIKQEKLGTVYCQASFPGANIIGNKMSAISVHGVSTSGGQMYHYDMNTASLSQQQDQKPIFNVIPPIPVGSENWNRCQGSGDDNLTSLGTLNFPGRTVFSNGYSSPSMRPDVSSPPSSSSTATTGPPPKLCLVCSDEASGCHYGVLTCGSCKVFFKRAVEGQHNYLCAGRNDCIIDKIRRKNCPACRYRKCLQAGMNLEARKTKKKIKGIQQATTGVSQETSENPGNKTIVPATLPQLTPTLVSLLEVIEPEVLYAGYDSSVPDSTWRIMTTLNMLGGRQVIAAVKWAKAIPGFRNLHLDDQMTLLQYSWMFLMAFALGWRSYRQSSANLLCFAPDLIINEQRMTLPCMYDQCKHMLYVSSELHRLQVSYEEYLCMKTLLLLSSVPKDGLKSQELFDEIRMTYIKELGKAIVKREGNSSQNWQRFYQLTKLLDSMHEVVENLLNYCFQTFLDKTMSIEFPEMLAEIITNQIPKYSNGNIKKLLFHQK
# Sequence of Cytochrome P450 1A2 (Homo sapiens) (P05177 whole entry, looked up): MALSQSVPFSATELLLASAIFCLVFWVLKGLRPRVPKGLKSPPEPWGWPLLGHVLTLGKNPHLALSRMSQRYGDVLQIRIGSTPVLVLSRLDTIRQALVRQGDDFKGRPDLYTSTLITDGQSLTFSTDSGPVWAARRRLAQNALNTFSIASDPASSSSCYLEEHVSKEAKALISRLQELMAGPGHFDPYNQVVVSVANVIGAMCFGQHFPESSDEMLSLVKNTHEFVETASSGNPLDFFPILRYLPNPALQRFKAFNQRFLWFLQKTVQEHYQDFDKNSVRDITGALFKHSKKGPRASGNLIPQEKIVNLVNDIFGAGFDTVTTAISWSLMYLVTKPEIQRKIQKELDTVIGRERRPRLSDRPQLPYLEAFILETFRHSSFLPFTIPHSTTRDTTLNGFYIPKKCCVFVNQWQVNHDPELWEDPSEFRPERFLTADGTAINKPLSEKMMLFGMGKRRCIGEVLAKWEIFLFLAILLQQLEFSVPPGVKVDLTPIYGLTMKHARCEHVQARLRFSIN
# Sequence of 3',5'-cyclic-AMP phosphodiesterase 4B (Homo sapiens) (Q07343 whole entry, looked up): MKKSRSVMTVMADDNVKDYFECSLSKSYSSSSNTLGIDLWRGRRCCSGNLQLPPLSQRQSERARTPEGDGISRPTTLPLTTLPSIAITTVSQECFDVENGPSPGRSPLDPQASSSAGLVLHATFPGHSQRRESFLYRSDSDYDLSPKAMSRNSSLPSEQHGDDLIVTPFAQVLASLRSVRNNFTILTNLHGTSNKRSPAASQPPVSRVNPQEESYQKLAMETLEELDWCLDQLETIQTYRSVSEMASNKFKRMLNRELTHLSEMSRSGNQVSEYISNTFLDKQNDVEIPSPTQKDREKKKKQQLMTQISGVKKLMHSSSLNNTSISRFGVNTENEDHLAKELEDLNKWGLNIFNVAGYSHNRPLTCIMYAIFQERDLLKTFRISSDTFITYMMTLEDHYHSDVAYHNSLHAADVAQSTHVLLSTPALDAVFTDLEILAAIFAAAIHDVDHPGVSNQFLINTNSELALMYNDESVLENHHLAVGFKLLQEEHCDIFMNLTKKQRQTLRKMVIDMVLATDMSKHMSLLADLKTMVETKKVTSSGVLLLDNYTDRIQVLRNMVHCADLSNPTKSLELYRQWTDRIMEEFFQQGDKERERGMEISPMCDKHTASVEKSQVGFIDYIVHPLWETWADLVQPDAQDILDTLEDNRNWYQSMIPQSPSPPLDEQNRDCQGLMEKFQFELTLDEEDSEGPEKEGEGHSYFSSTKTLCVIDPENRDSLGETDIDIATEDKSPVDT
# Sequence of Lysosomal acid glucosylceramidase (Homo sapiens) (P04062 whole entry, looked up): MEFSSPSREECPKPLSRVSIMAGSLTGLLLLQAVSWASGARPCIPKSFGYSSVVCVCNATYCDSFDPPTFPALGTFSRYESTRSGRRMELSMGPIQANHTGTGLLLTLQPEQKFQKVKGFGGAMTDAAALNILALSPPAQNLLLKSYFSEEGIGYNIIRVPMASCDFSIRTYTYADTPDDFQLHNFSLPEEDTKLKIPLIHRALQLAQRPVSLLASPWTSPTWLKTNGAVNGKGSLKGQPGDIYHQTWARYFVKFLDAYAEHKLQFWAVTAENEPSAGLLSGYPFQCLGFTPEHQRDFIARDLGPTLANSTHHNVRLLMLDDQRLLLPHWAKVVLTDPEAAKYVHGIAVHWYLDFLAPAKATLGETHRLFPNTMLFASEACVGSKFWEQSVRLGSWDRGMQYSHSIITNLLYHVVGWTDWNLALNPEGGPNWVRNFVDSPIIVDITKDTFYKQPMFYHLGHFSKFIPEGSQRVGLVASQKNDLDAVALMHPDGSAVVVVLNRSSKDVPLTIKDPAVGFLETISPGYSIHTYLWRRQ
structure (smiles),measurement,setting,value
COC(=O)CC[C@@H](C)[C@@H]1CC[C@@H]2[C@@H]3CC[C@H]4C[C@@H](O)CC[C@@]4(C)[C@@H]3CC[C@]21C,Potency,[1],> 11.4 µM
same,"activity, negative = inhibition",[2],23.8%
same,Potency,[3],> 46 µM
same,Potency,[4],> 9.22 µM
same,Potency,[5],inactive
same,Potency,[6],inactive
CC(=O)N[C@H](Cc1ccc(O)cc1)C(=O)O,"activity change, negative = inhibition",[7]; [10],-0.588%
same,Potency,[8],inactive
same,"activity change, negative = inhibition",[9]; [10],-3.29%
same,"activity, negative = inhibition",[2],-0.609%
same,Potency,[3],> 46 µM
same,Potency,[4],> 9.22 µM
same,Potency,[5],inactive
same,Potency,[6],inactive
CC(=O)N1CCN(c2ccc(OC[C@@H]3CO[C@@](Cn4ccnc4)(c4ccc(Cl)cc4Cl)O3)cc2)CC1,"activity change, negative = inhibition",[7]; at 17.2 µM (top of the series),-18.1%
same,"activity change, negative = inhibition",[7]; at 38 µM (top of the series),-10.5%
same,"activity change, negative = inhibition",[9]; at 17.2 µM (top of the series),-5.42%
same,"activity change, negative = inhibition",[9]; at 38 µM (top of the series),-20.5%
same,Potency,[3],> 46 µM and > 20.6 µM
same,Potency,[4],> 46 µM and > 20.6 µM
same,Potency,[6],inactive
NCOC(=O)Cc1ccc(Br)cc1,"activity change, negative = inhibition",[7]; [10],2.56%
same,Potency,[8],200 nM (active)
same,"activity change, negative = inhibition",[9]; [10],11%
same,"activity, negative = inhibition",[2],5.96%
same,Potency,[3],> 46 µM
same,Potency,[4],> 9.22 µM
same,Potency,[5],inactive
same,Potency,[6],inactive
CN1C[C@H](c2ccccc2)C(O)([C@]2(c3ccccc3)CN(C)C[C@@H](c3ccccc3)C2=O)[C@H](c2ccccc2)C1 (stereo partly specified),"activity change, negative = inhibition",[7]; [10],0.442%
same,Potency,[8],inactive
same,"activity change, negative = inhibition",[9]; [10],-6.86%
same,"activity, negative = inhibition",[2],10%
same,Potency,[3],> 46 µM
same,Potency,[4],> 9.22 µM
same,Potency,[5],inactive
same,Potency,[6],inactive
CC(C)c1ccc(O)c(O)c(=O)c1 (tested in a mixture with another compound),Potency,[1],> 11.4 µM
same,"activity, negative = inhibition",[2],4.84%
same,Potency,[3],> 46 µM
same,Potency,[4],> 9.22 µM
same,Potency,[5],inactive
same,Potency,[6],inactive
N#CCCn1c(=O)c(-c2ccccc2)nc2cnc(N3CCNCC3)nc21,Potency,[1],> 11.4 µM
same,Potency,[3],> 9.22 µM
same,Potency,[4],> 46 µM
same,Potency,[5],inactive
same,Potency,[6],inactive
Nc1nc(-c2cccc([N+](=O)[O-])c2)cc(-c2cc(-c3cccc([N+](=O)[O-])c3)nc(N)n2)n1,"activity change, negative = inhibition",[7]; [10],-0.341%
same,"activity change, negative = inhibition",[8],0.3% [at 2.29 µM]
same,"activity change, negative = inhibition",[9]; [10],6.8%
same,"activity, negative = inhibition",[2],3.52%
same,Potency,[3],> 46 µM
same,Potency,[4],> 9.22 µM
same,Potency,[5],inactive
same,Potency,[6],inactive
O=C1C=C(N2CCN(c3ccccn3)CC2)C(=O)c2c(O)ccc(O)c21,Potency,[1],> 11.4 µM
same,"activity, negative = inhibition",[2],-4.42%
same,Potency,[3],> 46 µM
same,Potency,[4],> 9.22 µM
same,Potency,[6],inactive
